According to PubChem BioAssay AID1159524 (National Center for Advancing Translational Sciences (NCATS), 2015):
Out of some 410,000 compounds screened, about 5,100 (1.2%) were called active. Inconclusive results (about 8%) are left out. Many of the other results were omitted from the sample, so actives are more common in it than they were. Unmarked numbers belong to inactive results. The call rests on the fitted dose curve; tested in HEK293T cells.

Assay: High Throughput Screening for Foot and Mouth Disease Virus Antivirals; further: read-out not given here; nearly all actives have a fitted effect of over 45% in size
Settings: FMDV antiviral cell-based qHTS; series mostly up to 57.9 µM; activity change, negative = inhibition: at the top concentration
On the % scale 0 is the no-effect control and ±100 the full control effect; potency means the concentration at half of the fitted maximal effect.

Structure (SMILES) | activity change, negative = inhibition | Potency
CCc1nc(SCC(=O)Nc2ccccc2OC)n[nH]1 | 13.3% | –
CNS(=O)(=O)c1cccc(C(=O)OCC(=O)N2c3ccccc3NC(=O)C2(C)C)c1 | -4.37% | –
Cc1ccc2c(C)nc(N3CCCC(C(=O)NC(C)(C)CO)C3)nc2c1 (stereo not drawn) | -17.6% | –
CCCCNC(=O)CN1C(=O)NC(Cc2ccccc2)(Cc2ccccc2)C1=O | 20.1% | –
CC(=O)Nc1ccc(-c2csc(NC(=O)Nc3ccccc3)n2)cc1 | – | 15.8 µM (active)
Cc1ccc(OCCSc2nc3ccc(NC(=O)COc4ccc(C)cc4)cc3s2)cc1 | -5.33% | –
OCC1CCCN(c2nc3cc4c(cc3cc2CNCc2cccs2)OCO4)C1 (stereo not drawn) | 8.34% | –
O=C(O)C[C@@H]1NC(=O)[C@H](Cc2ccccc2)NC1=O | -7.83% | –
CC(C)(C)OC(=O)NNc1c2ccccc2nc2ccccc12 | – | 20 µM (active)
CCOC(=O)C(=O)C1C(=O)Nc2ccccc21 (stereo not drawn) | -14.8% | –
O=C(NCc1ccc(Cl)cc1)c1ccc2c(c1)nnn2C1CCCC1 | -14.3% | –
COc1cc2nc(NCC(C)c3ccccc3)n3nc(-c4ccccc4)nc3c2cc1OC (stereo not drawn) | -29.4% | –
OC[C@@H]1CN(Cc2ccncc2)C[C@H](n2cnc3c(N4CCN(c5ccccc5)CC4)ncnc32)O1 | – | 12.6 µM (active)
CCc1ccccc1NC(=O)N1CCC2(CC1)Oc1ccccc1C(=O)N2Cc1ccccc1F | -21.5% | –
CCOc1ccc(N(CC)C(=O)c2noc3c2COc2ccc(C)cc2-3)cc1 | -9.48% | –
N#Cc1cccc(-c2ccc3ncnc(NCc4cccs4)c3c2)c1 | -17.2% | –
CCCc1nc2c([nH]1)C(c1cccnc1)C(C#N)=C(N)O2 (stereo not drawn) | -18.1% | –
Cc1nc2nc(NCc3cccc(Br)c3)[nH]n2c(=O)c1Cc1ccccc1 | -16.8% | –
CCN(CC(=O)NC1CCS(=O)(=O)C1)S(=O)(=O)c1ccccc1 (stereo not drawn) | -18.6% | –
CC(C)CCn1c(CN(C)Cc2ccccc2)nc2c1c(=O)n(C)c(=O)n2C | – | 39.8 µM (active)
Cc1ccccc1CNC(=O)c1cccc(NC(=O)c2nsc3ccccc23)c1 | 11.9% | –
OCCN1CCN(c2ncnc3c2ncn3[C@H]2CN(Cc3ccco3)C[C@@H](CO)O2)CC1 | -21.6% | –
CC1CN(Cc2nc3c(c(=O)n(C)c(=O)n3C)n2Cc2cccc(Cl)c2)CC(C)O1 (stereo not drawn) | -21.5% | –
O=C(Nc1ccc(S(=O)(=O)N2CCOCC2)cc1)c1ccc2ncsc2c1 | -22.9% | –
COc1ccc(C)cc1NC(=O)CCc1c(C)nn(-c2ccc(N3CCOCC3)nn2)c1C | 13.7% | –

Structure (SMILES) | activity change, negative = inhibition | Potency
Cc1cccc2nc(-c3ccc(Cl)s3)c(Nc3ccc4c(c3)OCCO4)n12 | 42.3% | –
COc1cccc(N2CCN(C3CC(=O)N(c4ccc(Cl)cc4)C3=O)CC2)c1 (stereo not drawn) | -21.3% | –
O=c1c(-c2ccc(F)cc2)nc2cnc(N3CCNCC3)nc2n1Cc1cccs1 | 4.3% | –
Cc1ncc2c(c1CNS(=O)(=O)N(C)C)CCN(C(=O)c1ccccc1F)C2 | -10.2% | –
CCCCn1c(SCC(=O)N2CCCC2=O)nc2cc(S(N)(=O)=O)ccc21 | -13% | –
CCOc1ccc(N/C=C/C(=O)c2ccccc2)cc1 | – | 10 µM (active)
COCCn1c(=O)c(-c2cccc(F)c2)nc2cncnc21 | -3.82% | –
CC1CC(C)CN(C/C=C/c2ccccc2[N+](=O)[O-])C1 (stereo not drawn) | -17.6% | –
CC1CN/C(=C\C(=O)c2ccc(Br)cc2)C(=O)N1 (stereo not drawn) | – | 12.6 µM (active)
CC(C)Nc1ncnc2c1ncn2[C@H]1CN(Cc2ccncc2)C[C@@H](CO)O1 | -18.6% | –
O=c1cnc2cnc(Nc3ccccc3)nc2n1Cc1ccc(F)cc1 | -18.2% | –
O=C(Nc1ccc2c(c1)nc1n2CCCCC1)c1cc(S(=O)(=O)N2CCOCC2)ccc1Cl | – | 25.1 µM (active)
N#C/C=C/N1CCN(Cc2ccc3c(c2)OCO3)CC1 | -8.21% | –
COC(=O)c1ccc(CN2CCCC(C(=O)Nc3cccc(-n4cnnn4)c3)C2)cc1 (stereo not drawn) | – | 28.2 µM (active)
CCc1ccc(-n2c(SCc3cc(=O)n4cc(Br)ccc4n3)nc3[nH]ncc3c2=O)cc1 | – | 31.6 µM (active)
CCC(=O)N1c2ccccc2CC1C(=O)N1CCN(c2cccc(OC)c2)CC1 (stereo not drawn) | -4.67% | –
O=C(CSc1ncc(CO)n1Cc1ccc(F)cc1)NCc1ccco1 | -18.2% | –
CCOC(=O)Cc1ccc(NC(=O)Nc2c[nH]c(=O)[nH]c2=O)cc1 | -3.16% | –
CCC(C)(C)N=C(NC#N)Nc1cccnc1 | -21.6% | –
CCCCN1CC(c2nc3ccccc3n2CCCCOc2ccc(C)cc2C)CC1=O (stereo not drawn) | – | 39.8 µM (active)
Cn1c(=O)c2c(nc(NCCc3ccccc3)n2Cc2ccccc2Br)n(C)c1=O | 8.48% | –
COc1ccc(NC(=O)CCN2CCN(CCO)CC2)cc1 | 11.4% | –
O=c1ccc2c(-c3ccccc3S(=O)(=O)O)c3ccc(O)c(O)c3oc-2c1O | – | 7.08 µM (active)
Cc1ccc(CN2COc3cc(C)c4c(oc(=O)c5ccccc54)c3C2)cc1 | -6.49% | –
Cn1c(=O)[nH]c(=O)c2c1nc(Br)n2CCCCSc1nc2ccccc2o1 | – | 35.5 µM (active)

Structure (SMILES) | activity change, negative = inhibition | Potency
C=C(C)C1CC=C(CO)CC1 (stereo not drawn) | -0.494% | –
CCc1ccccc1NC(=O)Cn1c(=O)n(CC2CCC(C(=O)NCCc3ccccc3)CC2)c(=O)c2ccccc21 (stereo not drawn) | 0.675% | –
CCN(C(=O)c1sc2cc(OC)ccc2c1Cl)c1ccccc1 | -22.9% | –
CCc1ccc(-c2nn(-c3ccccc3C)cc2C(=O)N2CCN(C3CCS(=O)(=O)C3)CC2)cc1 (stereo not drawn) | -4.39% | –
Cc1ccc(C(=O)NC2CCN(C(=O)Nc3ccc(F)cc3)CC2)cc1 | 0% | –
CC(C)(c1ccc(OC[C@@H]2CO2)cc1)c1ccc(OC[C@H]2CO2)cc1 | -6.2% | –
COc1ccc(CNC(=O)CSCc2nc(-c3ccccc3F)oc2C)cc1 | -18.8% | –
Cc1cc(C)cc(NS(=O)(=O)c2cc3c(cc2C)NC(=O)CO3)c1 | 131% | –
CC(=O)c1ccc(NC(=O)c2ccc3c(Cl)c4c(nc3c2)CCCC4)cc1 | – | 22.4 µM (active)
COc1cccc(C(=O)Nc2c3c(nn2-c2cccc(C)c2C)CS(=O)(=O)C3)c1OC | -29.6% | –
COCCNc1ncnc2ccc(-c3cccnc3)cc12 | -22.4% | –
COc1ccc(N2CCN(C3=NS(=O)(=O)C(c4cccc(Br)c4)=C3C)CC2)cc1 | 19.9% | –
CC(=O)Nc1ccc(S(=O)(=O)N2CCN(c3ccc([N+](=O)[O-])c(NCCN4CCOCC4)c3)CC2)cc1 | -4.77% | –
CC(C)c1nccn1S(=O)(=O)c1cc([N+](=O)[O-])ccc1Cl | -7.03% | –
CN(C)c1ncc2nc(-c3ccc(F)cc3)c(=O)n(Cc3ccc(F)cc3)c2n1 | -0.807% | –
COc1ccc(-c2nc3ccccc3s2)cc1NC(=O)COc1ccccc1C | 15.1% | –
COc1ccccc1N1CCN(C(=O)c2ccc(Cl)c(S(=O)(=O)N3CCCC3)c2)CC1 | – | 20 µM (active)
Cc1occc1C(=O)Nc1cccc(S(=O)(=O)N2CCOCC2)c1 | 15.8% | –
Cc1cccc(NC(=O)Cn2c(C(F)(F)F)nc3ccccc32)c1C | -0.0408% | –
O=C(c1ccccc1)c1ccc2nc(N3CCCCC3)c3nncn3c2c1 | – | 10 µM (active)
Cc1ccc(-c2ccc(C(=O)N3CCc4nnc(CNC(=O)c5ccccc5)n4CC3)cc2)cc1 | 9.83% | –
COc1ccccc1C(=O)OCC(=O)NCCNC(=O)COC(=O)c1ccccc1OC | -9.67% | –
OC[C@@H]1CN(Cc2cccs2)C[C@H](n2cnc3c(Nc4ccccc4)ncnc32)O1 | 4.4% | –
CS(=O)(=O)N1CCC[C@@]2(CCN(c3ccncc3)C2)C1 | 5.48% | –
Cc1oc(-c2cccc(NC(=O)c3ccccc3)c2)nc1CNC(=O)c1cnc2ccccn2c1=O | -11.7% | –

Structure (SMILES) | activity change, negative = inhibition | Potency
O=C(NCCCc1ccccc1)c1ccc2c(c1)sc1nc(-c3ccc(F)cc3)cn12 | -2% | –
CC(NS(=O)(=O)c1ccc(Br)cc1)C(=O)NCC1CCCO1 (stereo not drawn) | – | 1 µM (active)
COc1ccc2c(CN3CCN(S(=O)(=O)c4cccs4)CC3)cc(=O)oc2c1 | – | 39.8 µM (active)
O=C(C1CCC(Cn2c(=O)c3sccc3n(Cc3ccccc3F)c2=O)CC1)N1CCCCC1 (stereo not drawn) | 0% | –
COc1ccc2c(c1OC)C(=O)OC2Nc1nc(-c2ccccc2)cs1 (stereo not drawn) | – | 15.8 µM (active)
CN(C)C(=O)c1ccc(-c2cncnc2NC2CCNCC2)cc1 | 0% | –
Cc1ccc(C(=O)COC(=O)CCCC(=O)NC2CCCCC2)cc1[N+](=O)[O-] | 0.0132% | –
O=C(O)CCc1cccnc1 | -16.2% | –
COc1ccc(NC(=O)CN(C)C(=O)c2ccc(NC3CC3)c([N+](=O)[O-])c2)cc1 | -6.5% | –
COc1cc(CC(=O)Nc2nc(-c3ccc(F)c(F)c3)cs2)cc(OC)c1OC | – | 20 µM (active)
COc1ccc(-c2nc3sc(CCNC(=O)C(C)(C)C)c(C)n3n2)cc1 | -39.9% | –
O=C(CCN1Cc2ccccc2OC(c2ccccc2)C1)N[C@@H]1CS(=O)(=O)C[C@H]1O (stereo partly drawn) | 4.7% | –
CCc1ccc(NC(=O)CN2C(=O)C(c3ccccc3)=NC23CCCCCC3)cc1 | – | inactive
CC(C)=CCN1CCC2(CCc3ccccc32)CC1 | -6.05% | –
COc1ccc(CNc2ncnc3ccc(-c4cccnc4)cc23)c(OC)c1 | -28.8% | –
CCc1ccc(-n2nnc(-c3nc(-c4ccccc4)no3)c2C)cc1 | 27.4% | –
COc1ccc(-c2csc3ncnc(Oc4ccc5c(C)cc(=O)oc5c4)c23)cc1 | -19.5% | –
CCOc1c(Br)cc(/C=C2\C(=O)N(CCC#N)N=C2C)cc1OC | – | 28.2 µM (active)
CC(=O)N(CN1C(=O)C2C3C=CC(C3)C2C1=O)c1cccc(Cl)c1 (stereo not drawn) | 5.14% | –
CCN(C(=O)Nc1cccc2ccccc12)c1ccccc1 | -16.1% | –
CC(C)CCn1c(=O)c2c(nc3n2CCCN3Cc2ccccc2)n(C)c1=O | -24.9% | –
CCOC(=O)N1CCC(N2CCOc3ccc(CN4CCC(O)(c5cccnc5)CC4)cc3C2)CC1 | 1.1% | –
COCCn1c(=O)c(-c2ccccc2)nc2cnc(N3CCOCC3)nc21 | 2.36% | –
